Target: Nonstructural protein 3 (Zika virus) (UniProt A0A024AXB9)
Conditions: PRVABC59, Concentration 10.0 uM

Chain of Nonstructural protein 3 (Zika virus) (A0A024AXB9 as listed by the source): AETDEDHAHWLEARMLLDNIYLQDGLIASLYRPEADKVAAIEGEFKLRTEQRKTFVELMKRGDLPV

O=C(Nc1ccc2c(c1)CNC2)c1cc(Br)cc2[nH]ncc12
pKD (Immobilization level 3900.0 pg/mm2, Rmax 38.0 pg/mm2, ka 289981.015 M-1s-1, kd 0.089 1/s): 6.51
pKD (Immobilization level 4900.0 pg/mm2, Rmax 58.0 pg/mm2, ka 168121.167 M-1s-1, kd 0.102 1/s): 6.21
pKD (Immobilization level 5500.0 pg/mm2, Rmax 62.0 pg/mm2, ka 169991.939 M-1s-1, kd 0.118 1/s): 6.16
pKD (Immobilization level 10000.0 pg/mm2, Rmax 73.0 pg/mm2, ka 76775.421 M-1s-1, kd 0.125 1/s): 5.79
pKD (Immobilization level 12000.0 pg/mm2, Rmax 147.0 pg/mm2, ka 18302.495 M-1s-1, kd 0.037 1/s): 5.69
pKD (Immobilization level 13000.0 pg/mm2, Rmax 120.0 pg/mm2, ka 46201.966 M-1s-1, kd 0.079 1/s): 5.76

NCc1ccc(NC(=O)c2cc(Cl)cc3[nH]ncc23)cc1
pKD (Immobilization level 3900.0 pg/mm2, Rmax 39.0 pg/mm2, ka 344993.29 M-1s-1, kd 2.713 1/s): 5.11
pKD (Immobilization level 4900.0 pg/mm2, Rmax 52.0 pg/mm2, ka 210233.557 M-1s-1, kd 2.157 1/s): 4.99
pKD (Immobilization level 5500.0 pg/mm2, Rmax 46.0 pg/mm2, ka 296422.165 M-1s-1, kd 2.251 1/s): 5.12
pKD (Immobilization level 10000.0 pg/mm2, Rmax 40.0 pg/mm2, ka 241734.917 M-1s-1, kd 1.766 1/s): 5.14
pKD (Immobilization level 12000.0 pg/mm2, Rmax 57.0 pg/mm2, ka 217368.509 M-1s-1, kd 1.551 1/s): 5.15
pKD (Immobilization level 13000.0 pg/mm2, Rmax 45.0 pg/mm2, ka 247269.193 M-1s-1, kd 1.32 1/s): 5.27

CC(=O)Nc1cc(Br)cc(C(=O)Nc2ccc3c(c2)CNC3)c1
pKD (Immobilization level 3900.0 pg/mm2, Rmax 40.0 pg/mm2, ka 607998.487 M-1s-1, kd 0.155 1/s): 6.59
pKD (Immobilization level 4900.0 pg/mm2, Rmax 52.0 pg/mm2, ka 391367.264 M-1s-1, kd 0.17 1/s): 6.36
pKD (Immobilization level 5500.0 pg/mm2, Rmax 55.0 pg/mm2, ka 425641.507 M-1s-1, kd 0.187 1/s): 6.36
pKD (Immobilization level 10000.0 pg/mm2, Rmax 42.0 pg/mm2, ka 618288.109 M-1s-1, kd 0.171 1/s): 6.56
pKD (Immobilization level 12000.0 pg/mm2, Rmax 74.0 pg/mm2, ka 318554.659 M-1s-1, kd 0.182 1/s): 6.24
pKD (Immobilization level 13000.0 pg/mm2, Rmax 61.0 pg/mm2, ka 520517.585 M-1s-1, kd 0.161 1/s): 6.51

C[C@@H](N)c1ccc(NC(=O)c2cc(Cl)cc3[nH]ncc23)cc1
pKD (Immobilization level 3900.0 pg/mm2, Rmax 41.0 pg/mm2, ka 249513.67 M-1s-1, kd 1.946 1/s): 5.11
pKD (Immobilization level 4900.0 pg/mm2, Rmax 50.0 pg/mm2, ka 225007.554 M-1s-1, kd 1.686 1/s): 5.12
pKD (Immobilization level 5500.0 pg/mm2, Rmax 61.0 pg/mm2, ka 227099.936 M-1s-1, kd 1.979 1/s): 5.06
pKD (Immobilization level 10000.0 pg/mm2, Rmax 53.0 pg/mm2, ka 348896.97 M-1s-1, kd 2.109 1/s): 5.22
pKD (Immobilization level 12000.0 pg/mm2, Rmax 62.0 pg/mm2, ka 212895.642 M-1s-1, kd 1.524 1/s): 5.14
pKD (Immobilization level 13000.0 pg/mm2, Rmax 66.0 pg/mm2, ka 290082.005 M-1s-1, kd 1.572 1/s): 5.27

COCCCN1Cc2ccc(NC(=O)c3cc(Cl)cc4[nH]ncc34)cc2C1
pKD (Immobilization level 3900.0 pg/mm2, Rmax 42.0 pg/mm2, ka 388632.967 M-1s-1, kd 5.459 1/s): 4.85
pKD (Immobilization level 4900.0 pg/mm2, Rmax 39.0 pg/mm2, ka 367718.358 M-1s-1, kd 4.612 1/s): 4.9
pKD (Immobilization level 5500.0 pg/mm2, Rmax 38.0 pg/mm2, ka 400996.136 M-1s-1, kd 4.84 1/s): 4.92
pKD (Immobilization level 10000.0 pg/mm2, Rmax 39.0 pg/mm2, ka 289414.732 M-1s-1, kd 5.077 1/s): 4.76
pKD (Immobilization level 12000.0 pg/mm2, Rmax 59.0 pg/mm2, ka 250455.768 M-1s-1, kd 3.882 1/s): 4.81
pKD (Immobilization level 13000.0 pg/mm2, Rmax 33.0 pg/mm2, ka 234107.52 M-1s-1, kd 2.737 1/s): 4.93

CNC(=O)[C@H](Nc1ccc2c(c1)CNC2)c1cc(Cl)cc2[nH]ncc12
pKD (Immobilization level 3900.0 pg/mm2, Rmax 42.0 pg/mm2, ka 444409.109 M-1s-1, kd 0.101 1/s): 6.65
pKD (Immobilization level 4900.0 pg/mm2, Rmax 59.0 pg/mm2, ka 262811.946 M-1s-1, kd 0.117 1/s): 6.35
pKD (Immobilization level 5500.0 pg/mm2, Rmax 61.0 pg/mm2, ka 294175.896 M-1s-1, kd 0.112 1/s): 6.42
pKD (Immobilization level 10000.0 pg/mm2, Rmax 56.0 pg/mm2, ka 424251.343 M-1s-1, kd 0.126 1/s): 6.53
pKD (Immobilization level 12000.0 pg/mm2, Rmax 69.0 pg/mm2, ka 214381.257 M-1s-1, kd 0.135 1/s): 6.2
pKD (Immobilization level 13000.0 pg/mm2, Rmax 81.0 pg/mm2, ka 342437.146 M-1s-1, kd 0.116 1/s): 6.47

NCCc1cccc(NC(=O)c2cc(Cl)cc3[nH]ncc23)c1
pKD (Immobilization level 3900.0 pg/mm2, Rmax 45.0 pg/mm2, ka 242931.571 M-1s-1, kd 0.931 1/s): 5.42
pKD (Immobilization level 4900.0 pg/mm2, Rmax 34.0 pg/mm2, ka 409629.847 M-1s-1, kd 0.648 1/s): 5.8
pKD (Immobilization level 5500.0 pg/mm2, Rmax 28.0 pg/mm2, ka 470049.02 M-1s-1, kd 0.591 1/s): 5.9
pKD (Immobilization level 10000.0 pg/mm2, Rmax 29.0 pg/mm2, ka 565007.877 M-1s-1, kd 0.814 1/s): 5.84
pKD (Immobilization level 12000.0 pg/mm2, Rmax 46.0 pg/mm2, ka 296699.948 M-1s-1, kd 0.701 1/s): 5.63
pKD (Immobilization level 13000.0 pg/mm2, Rmax 42.0 pg/mm2, ka 451227.872 M-1s-1, kd 0.736 1/s): 5.79

Cc1ccc(NC(=O)c2cc(Cl)cc3[nH]ncc23)cc1CN
pKD (Immobilization level 3900.0 pg/mm2, Rmax 48.0 pg/mm2, ka 216599.094 M-1s-1, kd 1.609 1/s): 5.13
pKD (Immobilization level 4900.0 pg/mm2, Rmax 54.0 pg/mm2, ka 242573.531 M-1s-1, kd 1.329 1/s): 5.26
pKD (Immobilization level 5500.0 pg/mm2, Rmax 70.0 pg/mm2, ka 222473.098 M-1s-1, kd 1.517 1/s): 5.17
pKD (Immobilization level 10000.0 pg/mm2, Rmax 57.0 pg/mm2, ka 286418.042 M-1s-1, kd 1.725 1/s): 5.22
pKD (Immobilization level 12000.0 pg/mm2, Rmax 54.0 pg/mm2, ka 243003.449 M-1s-1, kd 1.258 1/s): 5.29
pKD (Immobilization level 13000.0 pg/mm2, Rmax 74.0 pg/mm2, ka 258887.039 M-1s-1, kd 1.289 1/s): 5.3

CCNCc1ccc(NC(=O)c2cc(Cl)cc3[nH]ncc23)cc1
pKD (Immobilization level 3900.0 pg/mm2, Rmax 49.0 pg/mm2, ka 254831.951 M-1s-1, kd 6.984 1/s): 4.56
pKD (Immobilization level 4900.0 pg/mm2, Rmax 79.0 pg/mm2, ka 107155.284 M-1s-1): 4.35
pKD (Immobilization level 5500.0 pg/mm2, Rmax 69.0 pg/mm2, ka 175345.198 M-1s-1): 4.55
pKD (Immobilization level 12000.0 pg/mm2, Rmax 35.0 pg/mm2, ka 320872.936 M-1s-1, kd 4.693 1/s): 4.83

CNCc1cccc(NC(=O)c2cc(Cl)cc3[nH]ncc23)c1
pKD (Immobilization level 3900.0 pg/mm2, Rmax 52.0 pg/mm2, ka 146599.437 M-1s-1, kd 4.892 1/s): 4.48
pKD (Immobilization level 4900.0 pg/mm2, Rmax 92.0 pg/mm2, ka 51361.571 M-1s-1, kd 2.243 1/s): 4.36
pKD (Immobilization level 5500.0 pg/mm2, Rmax 53.0 pg/mm2, ka 187092.368 M-1s-1, kd 3.041 1/s): 4.79
pKD (Immobilization level 12000.0 pg/mm2, Rmax 56.0 pg/mm2, ka 231928.789 M-1s-1, kd 3.617 1/s): 4.81

O=C(Nc1ccc2c(c1)CNC2)c1ccc(F)c2[nH]ncc12
pKD (Immobilization level 10000.0 pg/mm2, Rmax 1.0 pg/mm2, ka 202467.762 M-1s-1, kd 1.761 1/s): 5.06
pKD (Immobilization level 12000.0 pg/mm2, Rmax 8.0 pg/mm2, ka 155094.955 M-1s-1, kd 1.71 1/s): 4.96
pKD (Immobilization level 13000.0 pg/mm2, ka 200831.038 M-1s-1, kd 1.747 1/s): 5.06

Cn1cc2cc(Cl)cc(C(=O)Nc3ccc4c(c3)CNC4)c2n1
pKD (Immobilization level 10000.0 pg/mm2, Rmax 16.0 pg/mm2, ka 983801.201 M-1s-1, kd 0.863 1/s): 6.06
pKD (Immobilization level 12000.0 pg/mm2, Rmax 34.0 pg/mm2, ka 627028.403 M-1s-1, kd 0.493 1/s): 6.1
pKD (Immobilization level 13000.0 pg/mm2, Rmax 25.0 pg/mm2, ka 951140.583 M-1s-1, kd 0.688 1/s): 6.14

O=C(Nc1ccc2c(c1)CNC2)c1cc(Br)cc2[nH]c([C@H]3CCOC3)nc12
pKD (Immobilization level 10000.0 pg/mm2, Rmax 19.0 pg/mm2, ka 727525.444 M-1s-1, kd 0.791 1/s): 5.96
pKD (Immobilization level 12000.0 pg/mm2, Rmax 41.0 pg/mm2, ka 451126.44 M-1s-1, kd 0.431 1/s): 6.02
pKD (Immobilization level 13000.0 pg/mm2, Rmax 27.0 pg/mm2, ka 652953.753 M-1s-1, kd 0.609 1/s): 6.03

Cc1ccc(S(=O)(=O)CNC(=O)[C@H](Nc2ccc3c(c2)CNC3)c2cc(Cl)cc3[nH]ncc23)cc1
pKD (Immobilization level 10000.0 pg/mm2, Rmax 21.0 pg/mm2, ka 226355.861 M-1s-1, kd 0.557 1/s): 5.61
pKD (Immobilization level 12000.0 pg/mm2, Rmax 37.0 pg/mm2, ka 111566.09 M-1s-1, kd 0.368 1/s): 5.48
pKD (Immobilization level 13000.0 pg/mm2, Rmax 27.0 pg/mm2, ka 177747.1 M-1s-1, kd 0.47 1/s): 5.58
